From PubChem BioAssay AID1851 (National Center for Advancing Translational Sciences (NCATS), 2009)
About 5,700 (36%) of roughly 16,000 compounds were called active. Inconclusive results (about 24%) are left out. The list shows a part of the results. Unmarked numbers belong to inactive results. Calls follow the shape of the dose curve; as a rule, active = well fitted curve in the direction sought with a large enough effect; inconclusive = small, poorly fitted or top-dose-only effect, or effect the other way; inactive = no such curve, though single readings can be large or run the other way.

What follows are molecules tested against Cytochrome P450 1A2 (Homo sapiens) (UniProt P05177) (assay: Cytochrome panel assay with activity outcomes). Settings: recombinant CYP, pro-luciferin dealkylation, luminescence, p450-cyp1a2; series mostly up to 57.1 µM; activity, negative = inhibition: at the top concentration.
Sequence of Cytochrome P450 1A2 (Homo sapiens) (P05177 whole entry, looked up): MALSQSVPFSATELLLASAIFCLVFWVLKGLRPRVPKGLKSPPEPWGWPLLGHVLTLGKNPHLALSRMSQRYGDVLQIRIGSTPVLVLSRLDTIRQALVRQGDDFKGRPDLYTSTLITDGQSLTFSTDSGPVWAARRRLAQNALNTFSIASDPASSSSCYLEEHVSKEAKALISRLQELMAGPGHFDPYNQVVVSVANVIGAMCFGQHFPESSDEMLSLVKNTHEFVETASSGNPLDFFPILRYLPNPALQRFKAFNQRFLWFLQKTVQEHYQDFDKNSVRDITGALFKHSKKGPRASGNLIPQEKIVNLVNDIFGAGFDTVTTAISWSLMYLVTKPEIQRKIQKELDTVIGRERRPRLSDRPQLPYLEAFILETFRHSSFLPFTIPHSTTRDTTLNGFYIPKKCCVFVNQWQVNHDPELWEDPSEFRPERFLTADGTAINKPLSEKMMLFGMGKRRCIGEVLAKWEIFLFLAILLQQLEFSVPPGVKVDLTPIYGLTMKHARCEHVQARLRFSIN
% is scaled to controls: 0 for no effect and ±100 for the full control effect.

| SMILES | activity, negative = inhibition | AC50 |
| --- | --- | --- |
| CN1CCC[C@@H]1CCO[C@](C)(c1ccccc1)c1ccc(Cl)cc1 |  | inactive |
| CCCNC(=O)OC[C@@H]1O[C@H](CCO/N=C(\C)CCN2CCCCc3nc(C)c(C)cc32)C=C[C@@H]1Oc1ccc(OC)cc1 | 3.81% [at 11.4 µM] |  |
| CC(=O)Nc1ccc(S(=O)(=O)N=S(C)C)cc1 |  | inactive |
| CN1CCN(CC(O)c2ccccc2)CC1 (centres undefined) | 1.6% |  |
| CCn1c(-c2ccccc2Cl)nn(CC(=O)Nc2cc(Cl)ccc2Cl)c1=S |  | 15.8 µM (active) |
| CC(C)COP(=O)(c1ccc(N(C)C)cc1)C(O)c1ccccc1F (centres undefined) | -15.4% |  |
| CCc1nc(SCC(=O)c2ccc(Cl)s2)c2oc3ccccc3c2n1 |  | 0.251 µM (active) |
| O=C(Nc1c(C(=O)N2CCCCC2)cnn1-c1ccccc1)c1ccco1 | -12.5% |  |
| NC(=O)C(=O)O | 0.732% |  |
| CC(C)(C)N1C(=O)[C@H]2[C@H]3[C@H](O)[C@H](O)C/C(=N/NC(=O)OCc4ccccc4)[C@@H]3CC[C@@H]2C1=O | -5.49% [at 11.4 µM] |  |
| O=C(NCCc1c[nH]c2ccccc12)C1CCN(c2nnc(N3CCCC3=O)s2)CC1 |  | 20 µM (active) |
| COc1ccccc1CNc1cc(-c2ccccc2C)ncn1 |  | 5.01 µM (active) |
| Cc1cccc(C)c1NC(=O)/C(C#N)=C/c1cccs1 |  | 12.6 µM (active) |
| COCCNC(=O)C1CCN(S(=O)(=O)N2CCC3(CC2)OCCO3)CC1 | -13.7% |  |
| COc1ccc2[nH]cc(CCNc3ncnc4ccc(-c5ccc6c(c5)OCO6)cc34)c2c1 |  | 0.631 µM (active) |
| COCC(=O)N1CCC[C@@]2(CCN(Cc3ccc(C#N)cc3)C2)C1 | 0.305% |  |
| O=C(O)[C@@H]1Cc2c([nH]c3ccccc23)[C@@H](CCCCO)N1 | -9.61% [at 2.29 µM] |  |
| C[C@@H](Cc1cccc(C(F)(F)F)c1)NCCOC(=O)c1ccccc1 |  | 0.794 µM (active) |
| CN1CCCN(C2C3CC4CC(C3)CC2C4)CC1 (centres undefined) | 3.67% |  |
| COc1ccc(OC)c(C2CC(=O)C3=C(C2)NC(=O)CC3c2ccc(O)c(OC)c2)c1 (centres undefined) | -15.2% |  |
| CC(=O)c1cc(C)ccc1OC(=O)CCN1C(=O)C2C3c4ccccc4C(c4ccccc43)C2C1=O (centres undefined) |  | 15.8 µM (active) |
| N/C(CC/C(N)=N/O)=N\O | -17.8% [at 11.4 µM] |  |
| FC(F)(F)c1ccccc1-c1nccc(NCc2ccccc2)n1 |  | 12.6 µM (active) |
| COc1cc2c3c(c1OC)C1(C=CC(=O)C=C1)CC3N(C(=O)c1ccccc1)CC2 (centres undefined) | -2.36% |  |
| FC(F)(F)c1cc(CN2CCC3(CCNCC3)CC2)cc(C(F)(F)F)c1 | -9.83% |  |
| Cc1ccc(NC(=S)N2CCN(C(=O)C3CCCO3)CC2)c(C)c1 (centres undefined) | -2.91% |  |
| O=C1NCCN1Cc1ccccc1F |  | 3.55 µM (active) |
| CO[C@H]1COC(=O)C/C=C\[C@@H](C)[C@H](OC)COC(=O)CCC[C@@H]1C | -5.95% [at 11.4 µM] |  |
| Nc1c(C(=O)NCc2ccccc2)sc2nc3c(cc12)C(=O)CCC3 |  | 20 µM (active) |
